Laboratory results published in PubChem BioAssay (NCI).
The panel holds about 83,000 compounds, 20% with a hit somewhere; the sample as a whole holds those more often.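 For each line, cells grew in 96-well plates with the test compound present at a single concentration for 48 hours.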 Unmarked numbers belong to inactive results. Activity calls are given as the source filed them. Rule for the calls: active = growth percent below 10; inactive = the rest.

Tests used:
Experiment in all cases: NCI-60 one-dose screen, 48 h (100 = growth as untreated, 0 = no growth, -100 = all killed)
Conditions in all cases: 10 µM unless noted
[1] = test system: NCI-H23 lung
[2] = test system: NCI-H226 lung
[3] = test system: NCI-H322M lung
[4] = test system: HOP-62 NSCLC
[5] = test system: NCI-H460 lung
[6] = test system: HOP-92 NSCLC
[7] = test system: NCI-H522 lung
[8] = test system: A549/ATCC NSCLC
[9] = test system: 786-0 renal
[10] = test system: COLO 205 colon

Structure (SMILES)	growth [1]	growth [2]	growth [3]	growth [4]	growth [5]	growth [6]	growth [7]	growth [8]	growth [9]	growth [10]
Nc1c(C(=O)Nc2c(Cl)cccc2Cl)sc2nc3c(cc12)CCCC3	84.1%	91.4%	94%	50.1%	66.4%	89.2%	62.8%	66.5%	103%	70.3%
O=C(N/N=C/c1ccccc1SSc1ccccc1/C=N/NC(=O)c1ccccc1)c1ccccc1	33.5%	44.8%	46.5%	20.2%	10% (active)	59.6%	54%	49.6%	23.6%	6.05% (active)
CC(c1ccccc1)N1C(=O)C(C2SC(=S)N(C(C)c3ccccc3)C2=O)SC1=S (stereo not given)	96.1%	99.9%	93.1%	97.5%	82.5%	83.7%	77.5%	82.3%	96.2%	85.7%
Cc1cc2nc3c4cc(O)ccc4n(CCN(C)C)c3nc2cc1C	-35.3% (active)	-24.6% (active)	-11% (active)	3.06% (active)	3.73% (active)	21.1%	-13.5% (active)	-32.7% (active)	5.67% (active)	-40.6% (active)
CC(Cc1ccco1)C(=O)NC(N)=O (stereo not given)	97.4%	95.8%	99.2%	106%	107%	109%	97.4%	91.9%	103%	120%
N#CC1=C(N)Oc2ccc3ccccc3c2C1c1ccccc1 (stereo not given)	43.9%	51.6%	62.1%	39.7%	21.7%	62.6%	34.7%	51%	35.5%	32.6%
O=c1c2sc3ncc(Br)cc3c2ncn1-c1cccc(Cl)c1	87.4%	87.3%	48.2%	60.3%	24.9%	72.7%	82.8%	43%	89%	86.3%
C[C@H]1OC(=O)/C=C/[C@@H](O)[C@@H](O)CCCCCCCC[C@@H]1O	95.1%	89.3%	96.2%	82.9%	102%	82.8%	79.5%	73.6%	97.5%	95.1%
Fc1ccc(NCc2nnc(-c3ccc(Cl)cc3)o2)cc1	70.1%	71.8%	82.5%	84.6%	83.7%	67%	56.5%	66.1%	87.8%	90%
CC/C=C\C[C@H]1CC=C2C(=O)C=C[C@@H]2CC=CCCCC(=O)O[C@@H](CCCCC)CC=C2C(=O)C=C[C@@H]2CC=CCCCC(=O)O[C@@H](CCCCC)CC=C2C(=O)C=C[C@@H]2CC=CCCCC(=O)O[C@@H](CCCCC)CC=C2C(=O)C=C[C@@H]2CC=CCCCC(=O)O1	4.69% [7.9 µM] (active)	74.6% [7.9 µM]	85.7% [7.9 µM]	8.97% [7.9 µM] (active)	30.4% [7.9 µM]	7.82% [7.9 µM] (active)	-16.2% [7.9 µM] (active)	39% [7.9 µM]	23% [7.9 µM]	-26.7% [7.9 µM] (active)
CN(CSc1ccc(Cl)cc1)c1ccc(CSc2ccc(Cl)cc2)cc1	90.6%	43.3%	86.4%	118%	62%	57.2%	32%	50.5%	31.6%	41%
NCCn1cc(-c2nc(-c3c[nH]c4ncccc34)cs2)c2cc(Br)ccc21	81.9%	80.3%	80.1%	78.1%	14.9%	53.6%	100%	65.3%	87.3%	-17.1% (active)
COC(=O)[C@]12CC[C@@H](C)[C@H](C)[C@@H]1C1=CC[C@@H]3[C@@]4(C)C[C@@H](OC(C)=O)[C@H](O)[C@@](C)(CO)[C@@H]4[C@H](O)C[C@@]3(C)[C@]1(C)CC2	-82% (active)	-48.6% (active)	-93.2% (active)	-89.8% (active)	-72.6% (active)	-87.7% (active)	-90.3% (active)	-88.3% (active)	-77.3% (active)	-87.8% (active)
